From the supplement of paper PMC11732987, “Enantioselective OTUD7B fragment discovery through chemoproteomics screening and high-throughput optimisation” (Communications Chemistry, 2025)

Tests used:
Assay in all cases: log2 ratio of Biotin-Ahx-Ub-VS probe labelling (fragment/DMSO); higher = less target engagement (more negative = stronger competition), active = hit call of the paper (q ≤ 0.05, log2 ratio ≤ -1)
Conditions in all cases: compound concentration: 200 uM; treatment time: 3 h
[1] = target: USP34 (UniProt Q70CQ2)
Chain of USP34 (Q70CQ2 whole entry, the tested form may be a part): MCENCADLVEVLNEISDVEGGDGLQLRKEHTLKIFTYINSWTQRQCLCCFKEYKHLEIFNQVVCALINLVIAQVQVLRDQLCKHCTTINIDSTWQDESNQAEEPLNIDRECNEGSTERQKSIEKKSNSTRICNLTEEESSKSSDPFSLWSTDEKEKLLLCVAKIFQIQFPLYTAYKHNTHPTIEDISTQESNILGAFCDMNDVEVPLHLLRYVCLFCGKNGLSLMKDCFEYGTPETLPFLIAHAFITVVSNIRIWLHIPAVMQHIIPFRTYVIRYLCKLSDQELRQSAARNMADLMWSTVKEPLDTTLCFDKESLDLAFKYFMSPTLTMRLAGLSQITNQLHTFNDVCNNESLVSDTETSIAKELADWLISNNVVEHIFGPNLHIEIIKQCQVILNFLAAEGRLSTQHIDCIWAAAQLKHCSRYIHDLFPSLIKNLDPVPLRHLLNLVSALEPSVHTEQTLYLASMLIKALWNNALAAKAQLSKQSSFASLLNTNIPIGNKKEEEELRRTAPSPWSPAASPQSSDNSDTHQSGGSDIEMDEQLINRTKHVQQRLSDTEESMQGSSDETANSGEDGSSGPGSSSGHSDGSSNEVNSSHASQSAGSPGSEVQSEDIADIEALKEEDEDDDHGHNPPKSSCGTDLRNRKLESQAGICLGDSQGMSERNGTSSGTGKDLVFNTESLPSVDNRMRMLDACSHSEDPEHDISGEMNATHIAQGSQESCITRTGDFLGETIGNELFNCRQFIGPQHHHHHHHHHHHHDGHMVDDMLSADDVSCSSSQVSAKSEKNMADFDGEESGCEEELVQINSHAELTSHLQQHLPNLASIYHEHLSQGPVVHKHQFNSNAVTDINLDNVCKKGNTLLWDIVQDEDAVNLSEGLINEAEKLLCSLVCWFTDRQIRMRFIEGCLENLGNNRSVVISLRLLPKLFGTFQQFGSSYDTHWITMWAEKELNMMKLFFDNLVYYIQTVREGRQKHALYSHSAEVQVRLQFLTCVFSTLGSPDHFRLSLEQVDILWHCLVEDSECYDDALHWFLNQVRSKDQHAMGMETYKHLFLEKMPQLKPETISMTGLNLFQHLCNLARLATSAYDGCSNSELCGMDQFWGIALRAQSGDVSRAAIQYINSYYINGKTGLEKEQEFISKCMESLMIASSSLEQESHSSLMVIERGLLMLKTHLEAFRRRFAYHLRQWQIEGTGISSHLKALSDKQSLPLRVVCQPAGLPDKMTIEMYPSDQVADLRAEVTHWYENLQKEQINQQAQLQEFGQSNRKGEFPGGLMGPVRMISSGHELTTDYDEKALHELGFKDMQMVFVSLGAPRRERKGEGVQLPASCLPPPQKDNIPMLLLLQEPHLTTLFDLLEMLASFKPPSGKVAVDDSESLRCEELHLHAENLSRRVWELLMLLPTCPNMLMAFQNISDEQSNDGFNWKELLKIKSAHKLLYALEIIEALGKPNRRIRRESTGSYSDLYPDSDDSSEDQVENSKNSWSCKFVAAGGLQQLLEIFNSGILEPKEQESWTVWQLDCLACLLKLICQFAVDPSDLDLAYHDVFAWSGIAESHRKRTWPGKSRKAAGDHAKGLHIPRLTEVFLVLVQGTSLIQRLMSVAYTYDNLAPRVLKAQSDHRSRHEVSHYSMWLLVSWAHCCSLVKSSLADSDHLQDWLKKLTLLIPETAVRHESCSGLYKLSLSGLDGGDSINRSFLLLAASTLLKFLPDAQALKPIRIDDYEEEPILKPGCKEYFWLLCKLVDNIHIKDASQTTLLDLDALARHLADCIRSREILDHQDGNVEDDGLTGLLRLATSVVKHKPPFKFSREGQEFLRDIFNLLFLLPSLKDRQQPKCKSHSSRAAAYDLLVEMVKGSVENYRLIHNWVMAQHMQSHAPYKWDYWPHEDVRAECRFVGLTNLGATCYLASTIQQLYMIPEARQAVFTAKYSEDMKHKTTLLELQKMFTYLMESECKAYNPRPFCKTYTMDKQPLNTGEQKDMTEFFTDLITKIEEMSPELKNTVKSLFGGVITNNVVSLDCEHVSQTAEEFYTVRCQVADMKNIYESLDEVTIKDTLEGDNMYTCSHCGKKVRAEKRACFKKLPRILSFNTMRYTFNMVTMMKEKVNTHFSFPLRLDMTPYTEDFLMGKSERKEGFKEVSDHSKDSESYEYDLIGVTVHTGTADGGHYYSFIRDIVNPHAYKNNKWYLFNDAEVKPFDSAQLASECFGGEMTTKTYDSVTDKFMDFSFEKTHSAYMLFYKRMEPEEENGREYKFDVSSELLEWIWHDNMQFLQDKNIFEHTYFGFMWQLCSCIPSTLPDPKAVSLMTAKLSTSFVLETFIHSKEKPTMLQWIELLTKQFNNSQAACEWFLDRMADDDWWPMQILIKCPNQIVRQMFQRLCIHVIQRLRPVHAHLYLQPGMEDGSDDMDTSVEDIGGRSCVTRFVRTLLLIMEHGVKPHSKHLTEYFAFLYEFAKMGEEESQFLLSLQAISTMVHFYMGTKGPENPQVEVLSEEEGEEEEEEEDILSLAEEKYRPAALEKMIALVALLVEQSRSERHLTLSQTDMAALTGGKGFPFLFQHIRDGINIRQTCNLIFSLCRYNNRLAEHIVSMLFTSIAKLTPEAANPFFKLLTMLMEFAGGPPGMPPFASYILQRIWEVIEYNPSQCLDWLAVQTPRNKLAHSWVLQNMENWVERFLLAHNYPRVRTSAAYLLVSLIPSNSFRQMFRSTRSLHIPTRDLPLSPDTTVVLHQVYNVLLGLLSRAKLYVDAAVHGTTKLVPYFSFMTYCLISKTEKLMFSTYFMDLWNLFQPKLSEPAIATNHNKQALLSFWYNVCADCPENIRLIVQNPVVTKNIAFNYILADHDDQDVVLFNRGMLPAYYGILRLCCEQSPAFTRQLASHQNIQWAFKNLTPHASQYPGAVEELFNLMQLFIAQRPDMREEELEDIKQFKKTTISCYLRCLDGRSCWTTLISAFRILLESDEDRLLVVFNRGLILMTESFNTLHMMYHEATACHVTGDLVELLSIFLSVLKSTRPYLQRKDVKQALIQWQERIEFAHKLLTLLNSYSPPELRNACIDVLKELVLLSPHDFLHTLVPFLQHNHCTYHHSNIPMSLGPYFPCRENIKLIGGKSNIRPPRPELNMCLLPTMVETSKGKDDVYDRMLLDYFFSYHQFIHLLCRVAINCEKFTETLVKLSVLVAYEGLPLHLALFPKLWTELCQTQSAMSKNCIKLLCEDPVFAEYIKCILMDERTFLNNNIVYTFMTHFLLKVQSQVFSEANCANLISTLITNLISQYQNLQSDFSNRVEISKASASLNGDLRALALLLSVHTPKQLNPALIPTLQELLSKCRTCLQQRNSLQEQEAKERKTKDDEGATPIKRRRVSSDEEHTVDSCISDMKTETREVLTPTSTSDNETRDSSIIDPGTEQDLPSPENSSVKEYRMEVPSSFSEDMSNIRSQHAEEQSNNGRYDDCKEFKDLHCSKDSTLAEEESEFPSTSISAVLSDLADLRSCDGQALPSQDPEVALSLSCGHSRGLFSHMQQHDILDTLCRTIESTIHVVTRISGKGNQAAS
In short: (§1)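 Triplicate samples of HEK293T lysate, 495 µg each, received fragment at 200 µM or vehicle for 3 h, followed by Biotin-Ahx-Ub-VS (0.5 µM final) for 1 h. After NeutrAvidin enrichment of labelled DUBs and LysC/trypsin digestion, peptides were run by diaPASEF LC-MS/MS. The values are average log2 fragment/vehicle ratios from global-median-normalised Spectronaut label-free quantities, tested by unpaired t-test on proteins having ≥2 unique peptides.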

[2] = target: T1, USP36 (UniProt Q9P275)
T1 sequence (whole entry): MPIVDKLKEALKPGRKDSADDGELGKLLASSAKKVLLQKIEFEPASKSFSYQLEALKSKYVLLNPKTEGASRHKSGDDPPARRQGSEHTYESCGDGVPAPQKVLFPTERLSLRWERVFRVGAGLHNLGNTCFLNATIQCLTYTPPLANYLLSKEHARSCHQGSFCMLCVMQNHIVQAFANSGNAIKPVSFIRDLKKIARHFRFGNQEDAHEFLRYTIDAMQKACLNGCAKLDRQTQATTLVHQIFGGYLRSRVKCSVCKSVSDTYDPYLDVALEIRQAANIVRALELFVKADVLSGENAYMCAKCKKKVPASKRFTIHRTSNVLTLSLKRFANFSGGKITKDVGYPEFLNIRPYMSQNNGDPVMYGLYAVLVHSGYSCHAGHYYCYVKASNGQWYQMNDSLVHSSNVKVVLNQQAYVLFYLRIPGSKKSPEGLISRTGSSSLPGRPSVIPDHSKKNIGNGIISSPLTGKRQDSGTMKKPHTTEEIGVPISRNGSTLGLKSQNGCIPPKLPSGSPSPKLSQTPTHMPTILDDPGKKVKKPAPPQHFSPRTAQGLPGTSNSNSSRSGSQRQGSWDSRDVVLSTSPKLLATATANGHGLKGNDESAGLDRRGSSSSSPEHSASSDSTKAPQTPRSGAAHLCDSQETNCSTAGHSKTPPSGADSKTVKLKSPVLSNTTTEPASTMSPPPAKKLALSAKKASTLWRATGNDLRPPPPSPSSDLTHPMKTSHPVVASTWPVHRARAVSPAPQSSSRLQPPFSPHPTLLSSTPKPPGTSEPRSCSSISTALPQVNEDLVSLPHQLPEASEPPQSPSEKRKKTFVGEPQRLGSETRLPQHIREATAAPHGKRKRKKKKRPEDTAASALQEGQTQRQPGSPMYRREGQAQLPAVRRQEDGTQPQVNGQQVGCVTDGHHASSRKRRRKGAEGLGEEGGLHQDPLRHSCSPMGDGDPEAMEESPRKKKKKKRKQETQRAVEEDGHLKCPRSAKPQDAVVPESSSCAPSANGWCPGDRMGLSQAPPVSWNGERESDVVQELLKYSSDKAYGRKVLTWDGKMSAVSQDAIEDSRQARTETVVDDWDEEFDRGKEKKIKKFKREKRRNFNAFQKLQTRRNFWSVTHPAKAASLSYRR
In short: as §1

[3] = target: T2, USP38 (UniProt Q8NB14)
T2 sequence (whole entry): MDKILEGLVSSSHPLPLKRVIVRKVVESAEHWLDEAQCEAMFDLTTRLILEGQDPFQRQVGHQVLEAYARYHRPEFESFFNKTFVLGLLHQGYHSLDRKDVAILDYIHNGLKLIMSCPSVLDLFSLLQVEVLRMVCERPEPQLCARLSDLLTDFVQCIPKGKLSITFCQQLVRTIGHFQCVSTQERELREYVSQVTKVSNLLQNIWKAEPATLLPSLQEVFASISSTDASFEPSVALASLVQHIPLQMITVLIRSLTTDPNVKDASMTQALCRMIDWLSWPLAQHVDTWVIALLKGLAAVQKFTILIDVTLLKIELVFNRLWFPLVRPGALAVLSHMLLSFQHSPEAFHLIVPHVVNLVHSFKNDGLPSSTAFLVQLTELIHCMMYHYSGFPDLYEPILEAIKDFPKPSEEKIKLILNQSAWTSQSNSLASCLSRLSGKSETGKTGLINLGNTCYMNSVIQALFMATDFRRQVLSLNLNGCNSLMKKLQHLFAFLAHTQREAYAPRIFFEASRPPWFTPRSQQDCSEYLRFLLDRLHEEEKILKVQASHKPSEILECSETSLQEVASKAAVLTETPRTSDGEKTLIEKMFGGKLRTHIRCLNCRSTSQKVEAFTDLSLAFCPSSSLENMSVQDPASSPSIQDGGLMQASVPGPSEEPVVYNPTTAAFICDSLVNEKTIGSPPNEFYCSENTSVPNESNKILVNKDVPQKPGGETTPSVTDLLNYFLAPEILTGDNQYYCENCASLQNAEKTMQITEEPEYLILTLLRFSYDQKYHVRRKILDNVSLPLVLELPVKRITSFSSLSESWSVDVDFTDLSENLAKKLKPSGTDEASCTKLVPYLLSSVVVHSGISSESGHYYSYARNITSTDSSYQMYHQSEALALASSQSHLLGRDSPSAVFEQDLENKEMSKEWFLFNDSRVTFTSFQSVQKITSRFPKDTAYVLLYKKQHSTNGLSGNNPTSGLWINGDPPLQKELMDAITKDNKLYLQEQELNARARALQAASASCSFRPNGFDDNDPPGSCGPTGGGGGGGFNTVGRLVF
In short: as §1

[4] = target: T3, USP39 (UniProt Q53GS9)
T3 sequence (whole entry): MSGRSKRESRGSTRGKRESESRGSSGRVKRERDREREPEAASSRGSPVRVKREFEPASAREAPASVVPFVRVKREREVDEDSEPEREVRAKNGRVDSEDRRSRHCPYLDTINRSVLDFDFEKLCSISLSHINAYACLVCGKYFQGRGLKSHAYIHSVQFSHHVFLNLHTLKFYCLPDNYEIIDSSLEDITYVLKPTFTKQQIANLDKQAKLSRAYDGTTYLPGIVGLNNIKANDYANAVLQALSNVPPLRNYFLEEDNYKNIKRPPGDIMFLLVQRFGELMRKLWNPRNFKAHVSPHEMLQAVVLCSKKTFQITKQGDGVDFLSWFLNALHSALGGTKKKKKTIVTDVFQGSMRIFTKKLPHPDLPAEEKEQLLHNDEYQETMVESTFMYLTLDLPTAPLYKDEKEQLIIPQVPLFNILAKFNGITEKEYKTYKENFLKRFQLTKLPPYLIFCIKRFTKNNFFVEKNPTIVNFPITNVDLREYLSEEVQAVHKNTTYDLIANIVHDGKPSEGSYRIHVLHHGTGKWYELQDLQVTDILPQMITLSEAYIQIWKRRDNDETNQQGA
In short: as §1

[5] = target: T4, USP4 (UniProt Q13107)
T4 sequence (whole entry): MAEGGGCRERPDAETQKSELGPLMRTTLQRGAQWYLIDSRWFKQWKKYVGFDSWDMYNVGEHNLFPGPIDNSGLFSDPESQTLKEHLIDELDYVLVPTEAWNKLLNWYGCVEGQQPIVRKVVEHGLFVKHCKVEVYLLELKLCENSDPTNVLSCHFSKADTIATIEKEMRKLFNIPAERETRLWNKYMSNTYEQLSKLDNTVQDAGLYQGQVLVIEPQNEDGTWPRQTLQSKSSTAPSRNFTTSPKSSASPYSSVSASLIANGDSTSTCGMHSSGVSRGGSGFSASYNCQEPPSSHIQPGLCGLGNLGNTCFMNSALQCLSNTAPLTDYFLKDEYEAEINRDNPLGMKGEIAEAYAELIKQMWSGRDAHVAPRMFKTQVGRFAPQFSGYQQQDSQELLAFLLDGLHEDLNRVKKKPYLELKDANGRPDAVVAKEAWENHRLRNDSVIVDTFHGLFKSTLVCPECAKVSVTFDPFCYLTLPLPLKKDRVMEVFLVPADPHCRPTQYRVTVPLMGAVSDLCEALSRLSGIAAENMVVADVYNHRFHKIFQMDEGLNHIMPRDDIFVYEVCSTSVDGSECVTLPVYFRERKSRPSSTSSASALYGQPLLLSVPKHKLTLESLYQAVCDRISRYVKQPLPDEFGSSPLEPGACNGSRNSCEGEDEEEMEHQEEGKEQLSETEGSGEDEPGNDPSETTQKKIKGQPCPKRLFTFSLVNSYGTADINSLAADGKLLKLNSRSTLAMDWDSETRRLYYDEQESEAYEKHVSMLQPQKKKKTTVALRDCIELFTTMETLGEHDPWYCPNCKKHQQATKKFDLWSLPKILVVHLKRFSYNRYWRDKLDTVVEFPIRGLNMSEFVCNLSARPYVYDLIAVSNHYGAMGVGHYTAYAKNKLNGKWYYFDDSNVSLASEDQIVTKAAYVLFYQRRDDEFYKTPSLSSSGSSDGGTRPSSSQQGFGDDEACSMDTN
In short: as §1

Measured: log2 ratio of Biotin-Ahx-Ub-VS probe labelling

Cc1nnc(C(NC(=O)CCl)c2ccccc2)n1C (stereo not given)
inactive: [1] 0.334 | [2] 0.114 | [3] 0.538 | [4] 0.132 | [5] 0.55
